14 molecules from PubChem BioAssay (NCI) can be followed below.

Among the test systems are NCI-H23 lung; NCI-H226 lung; NCI-H322M lung; HOP-62 NSCLC; NCI-H460 lung; NCI-H522 lung; A549/ATCC NSCLC; 786-0 renal; COLO 205 colon; HOP-92 NSCLC.
Experiment in all cases: NCI-60 one-dose screen, 48 h (100 = growth as untreated, 0 = no growth, -100 = all killed)
Conditions in all cases: 10 µM unless noted

About 83,000 compounds went through this panel and 20% of them were active in at least one assay; those are over-represented in the sample as a whole.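 In brief: 96-well plates, 48 h treatment, single concentration, percent growth endpoint.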 Values without a mark were called inactive. Calls of active or inactive are those of the source. How the source made its calls: active means growth percent below 10; inactive means the rest.

Regarding `Cc1sc2nc(NCCc3c[nH]c4ccc(Cl)cc34)[nH]c(=O)c2c1C`, the growth in the test with NCI-H23 lung is 61.6%; in the test on NCI-H226 lung it was 70.6%; in the test on NCI-H322M lung it was 61.2%; in the test on HOP-62 NSCLC, 34.7%; in the test with NCI-H460 lung, 18.6%; in the test on NCI-H522 lung, -23.9% (active). Moreover, the growth with A549/ATCC NSCLC was 0.107% (active); in the test with 786-0 renal, 56.5%; with COLO 205 colon it was 22.3%.
On to `O=C1Nc2ccccc2/C1=C/c1cccn1CCCCn1c2ccccc2c(=O)c2ccccc21`, for which the growth with NCI-H23 lung is 77.4%; in the test on NCI-H226 lung, 75.2%; with HOP-62 NSCLC it was 77.4%; in the test on NCI-H460 lung it was 93.7%; with HOP-92 NSCLC it was 59.5%; in the test on NCI-H522 lung it was 68.4%. In addition, the growth in the test on A549/ATCC NSCLC is 86.3%; with 786-0 renal, 97%; in the test with COLO 205 colon it was 69.8%.
Turning to `COc1ccc(C(=O)N2c3ccccc3Sc3ccccc32)c(OC)c1`, the growth with NCI-H23 lung was 38%; in the test with NCI-H226 lung it was 31.3%; in the test with HOP-62 NSCLC, 48.4%; in the test on NCI-H460 lung, 9.97% (active); in the test with HOP-92 NSCLC, 31.3%; in the test with NCI-H522 lung, -9.67% (active). The results for the growth in the test on A549/ATCC NSCLC, in the test with 786-0 renal and with COLO 205 colon were 30.6%, 28.6% and -11.4% (active), respectively.
Consider `Cc1ccc(NC(=O)Cn2cc(CN3CCN(c4ccnc5cc(Cl)ccc45)CC3)nn2)cc1`, for which the growth in the test on NCI-H23 lung is 90%; in the test with NCI-H226 lung, 84.9%; in the test on HOP-62 NSCLC, 70.3%; in the test on NCI-H460 lung it was 92.2%; in the test with HOP-92 NSCLC, 52.6%; in the test with NCI-H522 lung it was 87.3%. Besides, the figures for the growth with A549/ATCC NSCLC, in the test on 786-0 renal and in the test on COLO 205 colon were 93.4%, 96% and 98.8%, respectively.
For the molecule `O=C(Nc1ccc(Oc2cccc(F)c2)c(Cl)c1)c1cccnc1`, the growth with NCI-H23 lung was 44.9%; with NCI-H226 lung, 56.9%; in the test on NCI-H322M lung, 50.8%; in the test with HOP-62 NSCLC it was 34%; in the test on NCI-H460 lung it was 24.7%; in the test with NCI-H522 lung, 36.2%. The growth in the test with A549/ATCC NSCLC is 35.5%; in the test on 786-0 renal, 40.9%; in the test with COLO 205 colon it was 22.7%.
As for `CCCCn1c(=O)[nH]c(N)c([C@@H]2c3c([nH]c(=O)n(CCCC)c3=O)Oc3ccc4ccccc4c32)c1=O`, the growth is 13% in the test with NCI-H23 lung; 92% in the test with NCI-H226 lung; 73.6% in the test with HOP-62 NSCLC; 15.4% with NCI-H460 lung; 83.3% in the test with HOP-92 NSCLC; 59% with NCI-H522 lung. Moreover, the growth in the test on A549/ATCC NSCLC was 94.6%; in the test on 786-0 renal, 77.8%; in the test with COLO 205 colon, 59.3%.
On to `CSc1oc(C)nc1[P+](c1ccccc1)(c1ccccc1)c1ccccc1`, for which the growth in the test on NCI-H23 lung is 30%; with NCI-H226 lung, 67.6%; with HOP-62 NSCLC, 87.6%; in the test on NCI-H460 lung, 37.3%; in the test on HOP-92 NSCLC, 59.9%; in the test on NCI-H522 lung it was 56.5%. In addition, the results for the growth in the test on A549/ATCC NSCLC, with 786-0 renal and in the test with COLO 205 colon were 61.8%, 89.3% and 7.5% (active), respectively.
For the molecule `O=C(O)CCCN1C(=O)/C(=C/c2cn(-c3ccccc3)nc2-c2ccc([N+](=O)[O-])cc2)SC1=S`, the growth in the test with NCI-H23 lung is 74.6%; in the test with NCI-H226 lung, 64.8%; in the test with HOP-62 NSCLC, 49.6%; in the test with NCI-H460 lung, 25.7%; in the test on HOP-92 NSCLC, 111%; in the test with NCI-H522 lung, 83.7%. The growth in the test with A549/ATCC NSCLC was 40.5%; in the test with 786-0 renal, 64.5%; with COLO 205 colon, 103%.
For `COC12C=C/C(=C(/C(=O)OCc3ccncc3)C(=O)CCCCCCCCC3(OC)C=C/C(=C(/C(=O)OCc4ccncc4)C(=O)CCCCCCCC1)O3)O2`, the growth with NCI-H23 lung was -61.1% (active); in the test with NCI-H226 lung, -64.7% (active); in the test with HOP-62 NSCLC it was 16.7%; in the test on NCI-H460 lung, 1.88% (active); in the test with HOP-92 NSCLC, -48.9% (active); in the test with NCI-H522 lung, -41% (active). In addition, the growth was 9.15% (active) in the test on A549/ATCC NSCLC, -50.9% (active) in the test with 786-0 renal and -25% (active) with COLO 205 colon.
For `O=C(c1nn(-c2ccccc2)c2c1CC(NCc1ccc(F)cc1)CC2)N1CCCCC1` (stereo unspecified), the growth in the test on NCI-H23 lung is 95.3%; with NCI-H322M lung, 98.2%; with HOP-62 NSCLC, 114%; with NCI-H460 lung, 117%; in the test on HOP-92 NSCLC, 92.5%; in the test with NCI-H522 lung it was 89.3%. The values for the growth in the test with A549/ATCC NSCLC, with 786-0 renal and in the test with COLO 205 colon were 103%, 96.4% and 108%, respectively.
`COc1cc2oc(-c3cccc(NC(=O)c4ccccc4)c3)cc(=O)c2c(OC)c1OC`: the growth with NCI-H23 lung is 72.9%; in the test on NCI-H322M lung, 83.8%; in the test on HOP-62 NSCLC it was 78.4%; with NCI-H460 lung, 78.7%; in the test on HOP-92 NSCLC, 47.6%; with NCI-H522 lung, 49.3%. The growth was 68.9% in the test on A549/ATCC NSCLC, 78.1% in the test on 786-0 renal and 84.4% with COLO 205 colon.
As to `COc1ccc(C2CC(c3ccc(Nc4nc(Nc5ccccc5)nc(Nc5ccccc5)n4)cc3)=NN2C(C)=O)cc1` (stereo unspecified), the growth in the test on NCI-H23 lung is 97.4%; with NCI-H322M lung, 107%; with HOP-62 NSCLC it was 95.2%; in the test on NCI-H460 lung it was 116%; in the test on HOP-92 NSCLC, 78%; with NCI-H522 lung it was 88.7%. Also, the growth in the test with A549/ATCC NSCLC was 88.1%; with 786-0 renal, 88.5%; in the test on COLO 205 colon it was 111%.
`COc1cc(C2c3cc(OC(C)=O)c(OC)cc3CC3C(=O)OCC32)ccc1OC(C)=O` (stereo unspecified): the growth was 105% in the test on NCI-H23 lung; 115% with NCI-H322M lung; 91.8% with HOP-62 NSCLC; 109% with NCI-H460 lung; 53.7% in the test on HOP-92 NSCLC; 105% in the test on NCI-H522 lung. In addition, the values for the growth in the test on A549/ATCC NSCLC, with 786-0 renal and in the test with COLO 205 colon were 104%, 96.4% and 119%, respectively.
For the molecule `CCOC(=O)NC(C)C`, the growth is 106% with NCI-H23 lung; 107% with NCI-H322M lung; 93.4% in the test on HOP-62 NSCLC; 115% with NCI-H460 lung; 79.6% in the test on HOP-92 NSCLC; 99.3% with NCI-H522 lung. For the same molecule, the growth in the test on A549/ATCC NSCLC was 95.7%; in the test with 786-0 renal it was 95.6%; in the test with COLO 205 colon it was 129%.
